Screens as filed in PubChem BioAssay.
12-LOX inh: Primary qHTS assay for inhibitors of human arachidonate 12S-lipoxygenase (ALOX12): Round 2 | Polyunsaturated fatty acid lipoxygenase ALOX12 (Homo sapiens), P18054 | purified 12hLO, xylenol orange hydroperoxide absorbance | Potency, µM (titrated, usually from 108 µM), for the others: top-dose activity change, negative = inhibition, hits mostly inhibitors | actives 1.1% (n = 580,000); also: potency is read from the fitted curve at half-maximal effect
Target sequence (P18054 whole entry, looked up): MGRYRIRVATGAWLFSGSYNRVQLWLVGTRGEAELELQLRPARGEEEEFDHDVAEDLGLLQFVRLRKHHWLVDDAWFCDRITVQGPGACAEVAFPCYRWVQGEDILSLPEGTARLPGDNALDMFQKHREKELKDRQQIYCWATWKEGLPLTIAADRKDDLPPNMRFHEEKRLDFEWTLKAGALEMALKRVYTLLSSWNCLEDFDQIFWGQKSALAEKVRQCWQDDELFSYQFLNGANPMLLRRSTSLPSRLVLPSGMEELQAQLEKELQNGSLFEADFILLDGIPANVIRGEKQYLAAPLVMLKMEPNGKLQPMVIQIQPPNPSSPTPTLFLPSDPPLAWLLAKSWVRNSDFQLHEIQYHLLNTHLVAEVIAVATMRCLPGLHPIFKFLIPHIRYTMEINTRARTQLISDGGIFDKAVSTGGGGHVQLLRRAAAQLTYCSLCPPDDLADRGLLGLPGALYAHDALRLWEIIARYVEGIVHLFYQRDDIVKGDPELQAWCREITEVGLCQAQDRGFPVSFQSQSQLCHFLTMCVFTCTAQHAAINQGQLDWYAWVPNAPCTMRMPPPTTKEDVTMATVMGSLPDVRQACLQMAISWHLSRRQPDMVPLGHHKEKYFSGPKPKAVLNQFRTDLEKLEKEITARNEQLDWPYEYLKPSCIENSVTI
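Purified human 12hLO at 150 nM in 25 mM Hepes, 0.01% Triton X-100, pH 7.0, preincubated 15 min at room temperature with compound. Reaction started with 40 uM arachidonic acid, 30 min at room temperature. Hydroperoxide measured by Fe-xylenol orange, 573/405 nm absorbance ratio.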
HT1080 IDH1KD tx: qHTS for induction of synthetic lethality in tumor cells producing 2HG: qHTS for the HT-1080-IDH1KD cell line; actives 2% (n = 360,000); Potency, µM (titrated, usually from 46.1 µM), inactives show at the top dose activity, negative = toxicity, most hits filed as cytotoxic; HT-1080 IDH1 knockdown viability, ATP luminescence, 48 h;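 also: potency is read from the fitted curve at half-maximal effect; 0% = DMSO wells and -100% = cell-free medium wells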
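Luminescent ATP read-out (CellTiter-Glo, 10 min at room temperature) after 48 h compound exposure at 37 °C gave viability of IDH1-knockdown HT-1080 cells. Activity was normalised to DMSO and cell-free wells, then fitted as concentration-response curves.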
DT40 TDP1 no CPT: qHTS for Inhibitors of human tyrosyl-DNA phosphodiesterase 1 (TDP1): qHTS in cells in absence of CPT. Potency, µM (doses to about 46.2 µM), inactives show at the highest dose activity change, negative = growth inhibition, usual class: inhibitors. actives 15% (n = 420,000). DT40 Tdp1-/- hTDP1 cells, no CPT, ATP luminescence, 48 h; also: potency is read from the fitted curve at half-maximal effect; nearly all actives have a fitted effect of over 55% in size
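Growth of hTDP1-complemented DT40 Tdp1-knockout cells is measured by ATP luminescence after at least 48 hr compound exposure at 37 °C, with DMSO substituting for the 20 nM CPT used in the parallel screen.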
IL-1B inflam inh: qHTS for Inhibitors of Inflammasome Signaling: IL-1-beta AlphaLISA Primary Screen; THP-1 LPS/ATP IL-1B secretion, AlphaLISA, 16 h; stronger effect = lower value; activity change, % at 57.5 µM; actives 4.7% (n = 360,000); AID 743279, 2014; in the data active = activity change below about -50%; inconclusive = mostly about -30% to -49%
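THP-1 cells pretreated 1 hr with compounds (up to 57.5 uM final), then stimulated with LPS (250 ng/mL final) plus ATP (1.25 mM final); secreted IL-1B measured by AlphaLISA after 16 hr, decreased signal indicating inhibition.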
HT1080-NT tox: qHTS for induction of synthetic lethality in tumor cells producing 2HG: qHTS for the HT-1080-NT fibrosarcoma cell line; HT-1080-NT fibrosarcoma viability, CellTiter-Glo ATP luminescence, 48 h; Potency, µM (highest dose often 46.1 µM), for the others: at the highest dose activity, negative = less viability, actives largely listed as cytotoxic; actives 1.6% (n = 360,000); AID 686970, 2013;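 also: NT is the 2HG producing partner of a matched IDH1 knockdown line; potency is read from the fitted curve at half-maximal effect; 0% = DMSO-treated cells and -100% = media-only wells without cells; nearly all actives have a fitted effect of over 55% in size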
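HT-1080-NT; 750 cells/well; 5% FBS RPMI; 48 h compound, 37 degrees C; CellTiter-Glo luminescence; curve fitting and curve-class assignment.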
DT40 TDP1 CPT: qHTS for Inhibitors of human tyrosyl-DNA phosphodiesterase 1 (TDP1): qHTS in cells in presence of CPT; chicken DT40 Tdp1-/-;hTDP1 cells + 20 nM CPT, ATP luminescence, 48 h; Potency, µM (highest dose often 46.2 µM), for the others: at the highest dose activity change, negative = growth inhibition, usual class: inhibitors; actives 12% (n = 420,000); AID 686979, 2013; also: potency is read from the fitted curve at half-maximal effect; nearly all actives have a fitted effect of over 55% in size
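Cell growth measured by CellTiter-Glo luminescence after a minimum 48 h, 37 C compound exposure with 20 nM CPT in Tdp1-knockout DT40 cells stably expressing hTDP1, seeded 400/well; qHTS titration format.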
* hit, by the source's call; u = inconclusive; x = no result shown; ! = a repeat was not active; [ ] = remark or other dose. Shown is part of a subset that was picked to be rich in hits. Unless noted, calls follow the shape of the dose curve; as a rule, active = well fitted curve in the direction sought with a large enough effect; inconclusive = small, poorly fitted or top-dose-only effect, or another doubt; inactive = no such curve, though single readings can be large; an effect the other way counts as inactive or inconclusive. Unless noted, % is scaled to controls: 0 for no effect and ±100 for the full control effect.

SMILES	12-LOX inh	HT1080 IDH1KD tx	DT40 TDP1 no CPT	IL-1B inflam inh	HT1080-NT tox	DT40 TDP1 CPT
CN(C)c1ccc(CN2CCC(C(N)=O)CC2)cc1	-31%	-1%	-13%	2	3%	-8%
COc1cc(C(=O)Nc2ccc(S(=O)(=O)NC(C)(C)C)cc2)cc(OC)c1OC	-14%	-15%	u	-8	0%	-28%
Cc1c(C(=O)N(C)C2CCCCC2)sc2ncnc(N3CCN(c4ccccc4F)CC3)c12	x	-23%	18µM*	0	-28%	18µM*
O=C1c2cccc3c([N+](=O)[O-])ccc(c23)C(=O)N1c1ccc(Cl)cn1	-35%	1.6µM*	3.7µM*	-92*	4.5µM*	3.3µM*
COc1ccc(S(=O)(=O)N2CCOCC2)cc1C(=O)N(C)Cc1ccco1	-2%	5%	-30%	-10	5%	0%
CSc1ccc(C(O)c2ncc(-c3cccc(F)c3)[nH]2)cc1 (stereo unspecified)	-12%	-13%	u	0	4%	15µM*
COc1ccc(-n2cc(CNCC3CC(=O)N(C4CC4)C3)c(-c3ccccc3Cl)n2)cc1 (stereo unspecified)	-16%	-20%	23µM*	u	-19%	16µM*
COc1ccc(N2CCN(C(=O)CSc3n[nH]c(-c4ccccc4)n3)CC2)cc1	0%	x	u	x	x	u
Cc1ccc(S(=O)(=O)Nc2ccccc2C(O)c2ccccc2)cc1 (stereo unspecified)	u	-4%	18µM*	-7	-6%	u
CCCOc1cc(C)c(S(=O)(=O)NCCOC)cc1C	-2%	-2%	u	8	-23%	26µM*
Cc1ccc([C@H]2C[C@@H](O)[C@H](n3cc(-c4ccc(F)cc4)nn3)CN2C(=O)C2CCCCC2)cc1	71%	-26%	23µM*	-20	-19%	u
Cc1noc(C)c1COc1ccc(C(=O)OCC(=O)NCc2ccccc2Cl)cc1	0%	-29%	29µM*	-8	-28%	u
Cc1cc(C(=O)CN2CCCCC2)c(C)n1-c1ccc(F)cc1	-9%	-8%	u	-26	-4%	-29%
O=C(COC(=O)c1ccc(Cl)cc1Cl)Nc1cccc(S(=O)(=O)NC2=NCCC2)c1	-36%	-21%	-2%	0	1%	0%
c1ccc(OCCn2cnc3ccccc32)cc1	u	16%	u	-4	3%	u
Cn1c(=O)c2c(ncn2CCNc2ccc(Cl)cc2)n(C)c1=O	59%	x	x	x	x	x
CC(=O)NC(=S)NNC(=O)CCc1ccccc1	-20%	-5%	u	-7	0%	u
CCCCCC(=O)NNC1CC(=O)N(c2ccccc2)C1=O (stereo unspecified)	221%	11%	-6%	14	6%	0%
Cc1ccccc1N=CC1=C(O)c2ccccc2C1=O	-16%	u	16µM*	-8	u	u
C=C[C@@H]1c2c(F)cccc2N(S(=O)(=O)c2ccc(C)cc2)[C@H](c2ccc(C(=O)OC)cc2)C1(C#N)C#N	u	9%	u	50	15%	u
CC(C)c1nnc(NC(=O)NCC(O)c2ccccc2F)s1 (stereo unspecified)	4%	x	x	x	x	x
CCOc1cc(C2C(C#N)=C(N)Oc3cc4c(cc32)OCO4)cc(Br)c1OC (stereo unspecified)	44%	x	x	x	x	x
CCN(CC)c1ccc(-c2n[nH]c(=S)n2-c2ccccc2)cc1	u	21µM*	23µM*	23	u	18µM*
COc1ccc(N2CCN(C3CCCN(C/C=C/c4ccccc4OC)C3)CC2)cc1 (stereo unspecified)	31%	x	x	x	x	x
CCc1ccccc1NC(=O)CN(C)C(=O)COc1ccc2oc3c(c2c1)CCCC3	9%	x	x	x	x	x
SMILES	12-LOX inh	HT1080 IDH1KD tx	DT40 TDP1 no CPT	IL-1B inflam inh	HT1080-NT tox	DT40 TDP1 CPT
Cc1ccc(S(=O)(=O)N2CCOCC2)cc1NC(=O)c1cc(-c2ccccn2)nc2ccccc12	8%	u	-27%	-51*	u	u
CC(C)C[C@H]1CN([C@@H](Cc2ccccc2)CN2CCC[C@H]2CN2C(=O)C(=O)NC[C@@H]2Cc2ccc(O)cc2)C(=O)C(=O)N1CC1CCCCCC1	u	u	16µM*	-89*	u	u
CN1C(=O)/C(=C/c2ccccc2F)Sc2ccc(C(=O)N3CCCC3)cc21	37%	u	u	-75*	u	u
CCCCCCCCCN(CCCCCCCCC)c1ccc(/C=C/c2ccnc3ccccc23)cc1	x	x	5%	x	x	1%
COc1ccccc1-c1cc(C(F)(F)F)nc(S(=O)(=O)CCCC(=O)Nc2cc(OC)c(OC)c(OC)c2)n1	u	x	21µM*	x	x	u
CCSc1nc2sc3c(c2c(=O)n1C1CCCCC1)CCN(C)C3	u	-19%	15µM*	-25	-7%	16µM*
CCn1cc(C(=O)O)c(=O)c2cc(F)c(N3CCNC(C)C3)c(F)c21 (stereo unspecified)	-24%[57.4 µM]	x	u	x	x	15µM*
CCN(CC)S(=O)(=O)c1ccc(OC)c(NC(=O)C(C)Oc2ccc3c(C)cc(=O)oc3c2)c1 (stereo unspecified)	-26%	-17%	18µM*	3	-9%	u
O=C(NC(NC(=S)Nc1cc(Cl)ccc1Cl)C(Cl)(Cl)Cl)c1ccco1 (stereo unspecified)	u	u	-29%	-80*	u	u
CN(C)c1ccccc1C(=O)N1CCCC(Nc2ccc(F)cc2)C1 (stereo unspecified)	-8%	-3%	3%	26	-2%	-15%
CCCCSc1nc(N)cc(N2CCCC(C(=O)N3CCOCC3)C2)n1 (stereo unspecified)	-19%	x	x	x	x	x
COc1cc(C2CC(=O)N(c3ccc(C)cc3)C(=O)C2)cc(OC)c1OC	0%	u	1.8µM*	36	3.3µM*	1.8µM*
O=C(COc1ccc(Br)cc1Br)NC1CCCC1	-3%	-14%	u	-22	u	4.1µM*
COC(=O)[C@]12CCCCC=C1N(Cc1ccccc1)C(=O)[C@H](CC(=O)NCCCCc1ccccc1)C2	-7%	u	u	-20	u	23µM*
CCOC(=O)C1CCN(c2ncnc3c(C)csc23)CC1	0%	-7%	13µM*	-6	-6%	u
COc1ccc(OC)c(NC(=O)N(C)CCc2noc(C(=O)NCc3ccccc3)n2)c1	2%	x	x	x	x	x
COc1cccc(/C=N/NC(=S)Nc2cccnc2)c1	-16%	1%	4.6µM*	-6	-2%	2.3µM*
COc1ccccc1N1CCN(C(=O)c2nc(SC)ncc2Cl)CC1	-17%	x	1µM*	x	x	1µM*
CCC1C/C(=C\c2cccnc2)C(=O)/C(=C/c2cccnc2)C1 (stereo unspecified)	-13%	u	4.6µM*	u	u	3.3µM*
CCOc1ccc2nc(/N=C/c3c(C)[nH]n(-c4ccccc4)c3=O)sc2c1	15%	-1%	u	0	0%	u
